ULK1 inh: inhibitors of human ULK1 kinase. O75385. AlphaScreen Atg13 phosphorylation by ULK1, luminescence. inhibition, % at 5.96 µM. hit rate 1.9% among 30,000; in the data active = inhibition above about 43%;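 also: 0% = median of compound wells and 100% = no enzyme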
ASK1 primary: human ASK1 kinase inhibition, primary screen; Q99683; AlphaScreen MKK6 phosphorylation by ASK1, luminescence; inhibition, % at 7.44 µM; hit rate 0.99% among 22,000; AID 1159602; in the data active = inhibition above about 35%;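 also: 0% = median of compound wells and 100% = no enzyme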
Target sequence (Q99683 whole entry, looked up): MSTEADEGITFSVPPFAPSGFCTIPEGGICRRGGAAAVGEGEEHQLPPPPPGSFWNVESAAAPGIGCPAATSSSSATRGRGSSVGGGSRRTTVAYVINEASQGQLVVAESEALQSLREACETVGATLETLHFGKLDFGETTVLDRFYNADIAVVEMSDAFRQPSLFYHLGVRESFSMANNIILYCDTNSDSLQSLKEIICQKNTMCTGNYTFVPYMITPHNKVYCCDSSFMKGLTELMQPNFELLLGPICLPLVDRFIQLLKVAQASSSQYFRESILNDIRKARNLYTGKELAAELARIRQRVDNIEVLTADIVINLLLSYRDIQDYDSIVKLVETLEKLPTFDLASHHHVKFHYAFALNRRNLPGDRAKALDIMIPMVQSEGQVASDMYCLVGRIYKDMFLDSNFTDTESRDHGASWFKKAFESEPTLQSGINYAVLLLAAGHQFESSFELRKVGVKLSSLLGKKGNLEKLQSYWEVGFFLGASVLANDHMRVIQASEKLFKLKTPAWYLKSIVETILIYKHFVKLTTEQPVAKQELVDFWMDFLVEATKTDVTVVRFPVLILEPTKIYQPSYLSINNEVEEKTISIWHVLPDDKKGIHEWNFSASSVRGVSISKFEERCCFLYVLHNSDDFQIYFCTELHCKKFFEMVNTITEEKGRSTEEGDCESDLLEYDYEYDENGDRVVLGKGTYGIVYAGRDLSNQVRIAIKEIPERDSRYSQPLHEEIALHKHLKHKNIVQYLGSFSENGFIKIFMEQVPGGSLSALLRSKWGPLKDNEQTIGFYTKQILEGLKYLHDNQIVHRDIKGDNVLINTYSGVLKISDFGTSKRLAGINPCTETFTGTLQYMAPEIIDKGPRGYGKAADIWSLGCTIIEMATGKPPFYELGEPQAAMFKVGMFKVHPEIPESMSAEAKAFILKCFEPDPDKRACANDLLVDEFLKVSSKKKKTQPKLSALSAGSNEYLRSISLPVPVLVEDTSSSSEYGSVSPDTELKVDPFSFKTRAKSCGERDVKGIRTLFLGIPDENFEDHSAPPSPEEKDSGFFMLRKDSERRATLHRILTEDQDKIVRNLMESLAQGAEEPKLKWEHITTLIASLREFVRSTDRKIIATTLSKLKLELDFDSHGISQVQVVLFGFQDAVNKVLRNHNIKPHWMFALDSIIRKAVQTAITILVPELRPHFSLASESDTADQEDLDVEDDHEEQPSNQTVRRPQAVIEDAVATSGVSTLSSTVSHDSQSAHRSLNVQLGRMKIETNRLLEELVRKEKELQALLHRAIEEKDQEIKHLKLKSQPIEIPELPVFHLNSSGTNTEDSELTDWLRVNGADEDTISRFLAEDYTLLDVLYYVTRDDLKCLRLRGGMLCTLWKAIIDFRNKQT
The depositor's hits bear a star. Rows were chosen to be rich in hits. Some 2.4% of all compounds tested hit in one or more screens of this group.

How did c1ccc2c(c1)OC[C@@H](c1nc3cc(-c4ccncc4)cnc3s1)O2 do in these assays?
ULK1 inh: 13.3; ASK1 primary: 2.9

What do the screens show for `CNC(=O)c1cc(F)ccc1Nc1cc(Nc2ccc(NC(C)=O)cc2)ncc1C(F)(F)F`?
ULK1 inh: 79.1*; ASK1 primary: 3.1

How did NC(=O)c1ccccc1Nc1cc(NC(=O)Cc2ccc(F)cc2)ncc1F do in these assays?
ULK1 inh: -4.2; ASK1 primary: -16.6

What do the screens show for `CNC(=O)c1ncccc1Nc1cc(Nc2ccc(N3CCOCC3)cc2OC)ncc1C(F)(F)F`?
ULK1 inh: 45.9*; ASK1 primary: 24.5

How did CC(C)NC(=O)c1cccc(NC(=O)Nc2ccc(-c3cn[nH]c3)cc2)c1 do in these assays?
ULK1 inh: 7.7; ASK1 primary: -0.3

What do the screens show for `COc1cc(Nc2nc(N3CCN(c4ccccn4)CC3)nc3c2ncn3Cc2ccc(C(F)(F)F)cc2)cc(OC)c1OC`?
ULK1 inh: -16.4; ASK1 primary: 27.2

Results for NC(=O)c1ccccc1Nc1cc(Oc2ccc(N3CCNCC3)cc2)ncc1C(F)(F)F ?
ULK1 inh: 60.0*; ASK1 primary: -0.6

What do the screens show for `OCCNc1nc(Nc2ccc(-n3ccnc3)cc2)nc2nc[nH]c12`?
ULK1 inh: 56.2*; ASK1 primary: -60.2

How did CC(=O)Nc1ccc(Nc2nc(Nc3nccc4ccccc34)nc3c2ncn3-c2ccsc2)cc1 do in these assays?
ULK1 inh: -8.2; ASK1 primary: -8.6

Results for Nc1nc(NCc2ccc3c(c2)OCO3)cc(Nc2ccc(N3CCOCC3)cc2)n1 ?
ULK1 inh: 15.9; ASK1 primary: 33.0

Results for CCNc1nccc(NC2CCN(Cc3ccccc3)CC2)n1 ?
ULK1 inh: -15.6; ASK1 primary: -15.1

How did COc1cc(NC(=O)c2cccc(-n3cc(/C=C/C(=O)c4ccccc4)cn3)c2)ccc1CN(C)C do in these assays?
ULK1 inh: 21.0; ASK1 primary: -17.6

What do the screens show for `CCn1c(COc2cccc(C)c2)nnc1SCC(=O)NC1CCCCC1`?
ULK1 inh: 1.9

Results for CC(=O)Nc1ccc(NC(=O)c2ccnc(-c3ccc(C(=O)NC4CC4)cc3)c2)cc1 ?
ULK1 inh: 44.2*; ASK1 primary: 7.2

Results for Cc1ncn(-c2ccc(Nc3nccc(-c4ccc(C#N)c(NC(C)C)c4)n3)cc2)n1 ?
ULK1 inh: -7.7; ASK1 primary: -13.4

How did CC(C)N(CCNC(=O)c1ccc2nc(N3CCc4ccccc4C3)sc2c1)C(C)C do in these assays?
ULK1 inh: -4.3; ASK1 primary: -22.7

How did Cc1cnc(Nc2ccc3ncccc3c2)nc1Nc1ccc2c(c1)OCO2 do in these assays?
ULK1 inh: -10.6; ASK1 primary: -29.3

What do the screens show for `COc1cc(Nc2nc(Nc3ccc(N4CCOCC4)cc3)ncc2C)cc(OC)c1OC`?
ULK1 inh: 45.5*; ASK1 primary: 20.0

How did O=C(O)c1ccccc1Nc1ccccn1 do in these assays?
ULK1 inh: 11.5

Results for CC(C)n1c(N2CCC(N3CCOCC3)CC2)nc2c(NCc3cccnc3)ncnc21 ?
ULK1 inh: 1.4; ASK1 primary: -9.6

Results for O=C(Nc1ccc(-c2cn[nH]c2)cc1SCCN1CCCC1)C1COc2c(F)cccc2C1 (stereo not given) ?
ULK1 inh: 6.2; ASK1 primary: 6.3

Results for O=C(NCCc1ccccc1)c1ccc2cncc(-c3ccccc3)c2n1 ?
ULK1 inh: 54.9*

How did COc1cc(Nc2nc(-c3ccc(C(=O)NC4CC4)cc3)nc3c2ncn3C2CCCCC2)cc(OC)c1OC do in these assays?
ULK1 inh: 16.1; ASK1 primary: 34.0

How did CC(=O)Nc1ccc(Nc2cc(NCc3cccnc3)nc(N)n2)cc1 do in these assays?
ULK1 inh: -0.9; ASK1 primary: 11.8

What do the screens show for `O=C(Nc1ccccc1)Nc1cnn(-c2ccc3c(c2)C(Nc2ccc(N4CCOCC4)cc2)CCC3)c1` (stereo not given)?
ULK1 inh: 44.5*; ASK1 primary: 6.4

How did CC(=O)Nc1ccc(Nc2nc(Nc3ccncn3)nc3c2ncn3C(C)C)cc1 do in these assays?
ULK1 inh: 55.4*; ASK1 primary: 4.4

What do the screens show for `O=Cc1ccc(O)c(O)c1O`?
ULK1 inh: 88.6*

Results for N#Cc1cc(-c2ccnc(Nc3ccc(-n4cnc(N5CCOCC5)n4)cc3)n2)ccc1N1CCC(O)CC1 ?
ULK1 inh: 49.2*; ASK1 primary: -15.1

Results for CCNc1nc(Nc2ccc(N3CCOCC3)cc2)c2cc(OC)c(OC)cc2n1 ?
ULK1 inh: 6.9; ASK1 primary: 43.1*

What do the screens show for `CNC(=O)c1ccccc1Nc1cc(Nc2ccc(N3CCSCC3)cc2OC)ncc1C#N`?
ULK1 inh: 85.9*; ASK1 primary: 33.4

How did Cc1noc(C)c1-c1nc(Nc2ccc(N3CCOCC3)cc2)c2ncn(C3CCCCC3)c2n1 do in these assays?
ULK1 inh: 49.9*; ASK1 primary: 7.0

Results for c1ccc(Nc2nc(-c3ccc(N4CCOCC4)nc3)nc3nc[nH]c23)cc1 ?
ULK1 inh: -8.4; ASK1 primary: 7.0

What do the screens show for `O=C1CCCN1CCn1cnc2c(NCCc3ccc(O)cc3)nc(-c3ccccc3)nc21`?
ULK1 inh: -37.1; ASK1 primary: -3.4

Results for Oc1c(I)cc(I)c2cccnc12 ?
ULK1 inh: 51.1*

What do the screens show for `NC(=O)c1cnc(Nc2ccnc(Nc3ccc(N4CCOCC4)cc3)c2)s1`?
ULK1 inh: 27.6; ASK1 primary: -1.7

What do the screens show for `COc1cc(Nc2nc(C)cc(Nc3ccc4c(c3)OCO4)n2)cc(OC)c1OC`?
ULK1 inh: -7.1; ASK1 primary: 15.2

What do the screens show for `CCOc1cc(Br)cc(/C=N/NC(=O)c2ccccc2N)c1O`?
ULK1 inh: -33.8

How did COc1ccc(-c2ccc(Nc3nccc(-c4cc(C#N)cc(N5CCOCC5)c4)n3)cc2)cn1 do in these assays?
ULK1 inh: -3.9; ASK1 primary: -2.2

Results for CC(=O)Nc1ccc(Nc2nc(-c3ccc(C(N)=O)cc3)nc3c2ncn3Cc2ccc(C(F)(F)F)cc2)cc1 ?
ULK1 inh: -11.5; ASK1 primary: 14.3

How did CC(C)N(CCNc1nc(NCc2ccc3c(c2)OCO3)nc2nc[nH]c12)C(C)C do in these assays?
ULK1 inh: -8.8; ASK1 primary: -17.8

Results for Cn1c(=O)c2c(nc(SCC(O)CO)n2Cc2ccccc2)n(C)c1=O (stereo not given) ?
ULK1 inh: -1.0

How did CC(C)n1cnc2c(Nc3ccccc3)nc(Nc3ccncn3)nc21 do in these assays?
ULK1 inh: 50.2*; ASK1 primary: -5.1

How did NC(=O)c1ccccc1Nc1cc(NC(=O)Cc2ccc(CN3CCOCC3)cc2)ncc1Cl do in these assays?
ULK1 inh: 41.6; ASK1 primary: 23.4

Results for COc1ccc(CCNc2nc(N3CCC(N4CCOCC4)CC3)nc3c2ncn3C(C)C)cc1 ?
ULK1 inh: -2.5; ASK1 primary: 23.6

Results for CN(C)c1cccc(Nc2cc(C(=O)NCc3ccccc3)ccn2)c1 ?
ULK1 inh: 25.2; ASK1 primary: 22.3

What do the screens show for `O=c1[nH]ccc2c(S(=O)(=O)N3CCCNCC3)cccc12`?
ULK1 inh: 45.8*; ASK1 primary: -18.4

What do the screens show for `CCCNc1nc(Nc2nc3ccccc3n2C)nc2c1ncn2C1CCCCC1`?
ULK1 inh: 41.1; ASK1 primary: 1.6

What do the screens show for `CC(C)n1c(Nc2cccc(N(C)C)c2)nc2c(Nc3ccc(N4CCOCC4)cc3)ncnc21`?
ULK1 inh: 21.9; ASK1 primary: 37.4*

Results for O=C(NC1CC1)c1ccc(-c2nc(NCc3cccc(C(F)(F)F)c3)c3ncn(-c4ccsc4)c3n2)cc1 ?
ULK1 inh: -18.8; ASK1 primary: 7.6

How did O=C(NCCc1ccc(O)cc1)C1CCN(c2ccc(Nc3ccncn3)nn2)CC1 do in these assays?
ULK1 inh: 2.9; ASK1 primary: 5.8
